# The supplement of paper PMC6555819
# Tested on: THRa homodimer (NR concentration 90 nM)
# Experiment: PBM binding z-score (relative to random genomic background probes); higher = stronger binding; sequences stand for … in GC…GCGATTGACAGCGTAGAATGAAGG
# Method in brief: (§1)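 For binding z-scores, the reference was random background probes on custom Agilent 4×180K protein-binding microarrays. These arrays were incubated 1 h with ligand-free nuclear receptor dimers in PBS pH 7.4, 2% milk, 0.02% Triton X-100, 1 mM DTT, 0.2 mg/mL BSA and 0.4 mg/ml salmon testes DNA. Fluorescence was scanned after antibody detection of each partner (one per run) and regression-normalized.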
row,Sequence,PBM binding z-score
1,CCTAGCAGGCGAGGGTCACTCAAGCATTTCGCTT,-0.42
2,CAAACTAGGTCACAGAGGGCAAAGTCCGTGCGTA,1.55
3,CCTTACGGGTCACGGGGTTATAGCACGACGAGCG,0.91
4,ATCGAAAGGTCGAGTTGAGTATAGAGAAAGGGAA,-0.17
5,CCTTCTGGGCCATTCAGAGGTCATTGATCATATG,1.51
6,ATCGAAAAGTCGAAGGTGAGTATACCCACCCGAA,-0.357
7,CCTACTGGGCCATTCAGAGGTTATTGATCATATG,0.14
8,ATATGTAGGTTAGCGTCATTCAGAAAGTAGGGAA,-0.253
9,TCATATAGGTCAAAGGTGAAAGTCGGTGTGGTAA,0.997
10,ATCGAACGGTCGACGAGGTGAGTATACACCGTTT,0.292
11,TAGCCTAGGTCAAGCGGGCCAGTATAGTGTCGGC,0.702
12,ACTAGTTGGTCACCTGAGGTCACACACAATTCGG,5.66
13,CCTGGCAGGCCAGGGTCACTCAAGCATTTCGCTT,0.655
14,CCTACTGGGGCACGAAAGGTCATTGATTCAGTGA,0.632
15,TAGCATAGGTCATGCGGGCCAGTATAGTGTCGGC,-0.558
16,GATAGTTGGTCAGTAAAAGGTCACACACCGGTCG,1.91
17,CAAAGTAGGTCAAGAGGTCAAAGTCCGCTTCCCG,1.84
18,CGTCCAACGTCAGCAGGTCAGTGAAAGCGACGTG,-0.139
19,CAAACTAGGTCACAGAGGTCAAAGTTCGTGCGTA,3.18
20,CAAACTAGGTCACGAAAGGTCAAAGCCGAATGAC,2.55

row,Sequence,PBM binding z-score
1,CCTACTGTGCCATTCAGAGGTCATTGATCATATG,2.43
2,TGAATGACGTTAAAGATCAGGGAACGTGGCGTCG,-0.747
3,TCTAGCTGGTCAAAGGTCACACACTCGAAATGCG,1.36
4,ATCGAAAGGTCGACGAGGTGAGTATGCACCGTTT,0.762
5,CGAACTAAGTCAAAGGACAGTGAAAGGCGACGTA,-0.0369
6,ATCGAAAGGTCGAAGGTCAGTATACCCACCCGAA,0.706
7,ATATGCAGGTTATCGGGTCATTCAGTTTGCGCAT,2.55
8,TCTTGTAGGTCAAAGGTTAAGAAAGCCGAAGCCT,0.452
9,GATACACGGTCAAGGCCAGAGTACGCGTATTGAT,-0.515
10,CCTACTGGGCCAAAAAGGTAATTGATGCCGATAA,-0.602
11,AGTAGCAGGCCAAGGGTCACTCAAGATTAGTCCG,0.326
12,CAAACTAGGTCACAGAGGTTAAAGTCCGTGCGTA,2.1
13,ATATGTAGGTTACGTCCGGGTCATTCAGGCTATG,2.88
14,CAAACTAGGTCACAGAGGTCAAACTCCGTGCGTA,3.37
15,TGAATGAAGTTAAAGATCAGGGAACGTGGCGTCG,-1.06
16,CGTCAAAGTTCAAGGCAACGTAACAGAAAGCAGC,-0.246
17,CCGACTGGGGCAAAGGTTACCATGCTCAGTACGA,-0.38
18,TTACCAAGGTGAAAGGTCGGTGATGCACGCCTTG,0.427
19,TGAATGAGGTTAAAGGTCAGGGAACGTGGCGTCG,1.94

# Tested on: VDR homodimer (NR concentration 270 nM)
# Experiment: as above
# Method in brief: as §1
row,Sequence,PBM binding z-score
1,CCTAGCAGGCGAGGGTCACTCAAGCATTTCGCTT,0.128
2,CAAACTAGGTCACAGAGGGCAAAGTCCGTGCGTA,4.18
3,CCTTACGGGTCACGGGGTTATAGCACGACGAGCG,2.44
4,ATCGAAAGGTCGAGTTGAGTATAGAGAAAGGGAA,1
5,CCTTCTGGGCCATTCAGAGGTCATTGATCATATG,3.47
6,ATCGAAAAGTCGAAGGTGAGTATACCCACCCGAA,-0.0912
7,CCTACTGGGCCATTCAGAGGTTATTGATCATATG,0.749
8,ATATGTAGGTTAGCGTCATTCAGAAAGTAGGGAA,0.0488
9,TCATATAGGTCAAAGGTGAAAGTCGGTGTGGTAA,1.49
10,ATCGAACGGTCGACGAGGTGAGTATACACCGTTT,-0.356
11,TAGCCTAGGTCAAGCGGGCCAGTATAGTGTCGGC,-0.353
12,ACTAGTTGGTCACCTGAGGTCACACACAATTCGG,5.13
13,CCTGGCAGGCCAGGGTCACTCAAGCATTTCGCTT,1.3
14,CCTACTGGGGCACGAAAGGTCATTGATTCAGTGA,2.34
15,TAGCATAGGTCATGCGGGCCAGTATAGTGTCGGC,0.259
16,GATAGTTGGTCAGTAAAAGGTCACACACCGGTCG,2.12
17,CAAAGTAGGTCAAGAGGTCAAAGTCCGCTTCCCG,4.84
18,CGTCCAACGTCAGCAGGTCAGTGAAAGCGACGTG,-0.585
19,CAAACTAGGTCACAGAGGTCAAAGTTCGTGCGTA,7.28
20,CAAACTAGGTCACGAAAGGTCAAAGCCGAATGAC,3.58

row,Sequence,PBM binding z-score
1,CCTACTGTGCCATTCAGAGGTCATTGATCATATG,3.56
2,TGAATGACGTTAAAGATCAGGGAACGTGGCGTCG,-0.61
3,TCTAGCTGGTCAAAGGTCACACACTCGAAATGCG,1.86
4,ATCGAAAGGTCGACGAGGTGAGTATGCACCGTTT,1.03
5,CGAACTAAGTCAAAGGACAGTGAAAGGCGACGTA,-0.13
6,ATCGAAAGGTCGAAGGTCAGTATACCCACCCGAA,1.51
7,ATATGCAGGTTATCGGGTCATTCAGTTTGCGCAT,4
8,TCTTGTAGGTCAAAGGTTAAGAAAGCCGAAGCCT,0.881
9,GATACACGGTCAAGGCCAGAGTACGCGTATTGAT,0.324
10,CCTACTGGGCCAAAAAGGTAATTGATGCCGATAA,-0.646
11,AGTAGCAGGCCAAGGGTCACTCAAGATTAGTCCG,1.46
12,CAAACTAGGTCACAGAGGTTAAAGTCCGTGCGTA,3.13
13,ATATGTAGGTTACGTCCGGGTCATTCAGGCTATG,2.91
14,CAAACTAGGTCACAGAGGTCAAACTCCGTGCGTA,7.66
15,TGAATGAAGTTAAAGATCAGGGAACGTGGCGTCG,-0.533
16,CGTCAAAGTTCAAGGCAACGTAACAGAAAGCAGC,2.61
17,CCGACTGGGGCAAAGGTTACCATGCTCAGTACGA,-0.359
18,TTACCAAGGTGAAAGGTCGGTGATGCACGCCTTG,-0.0558
19,TGAATGAGGTTAAAGGTCAGGGAACGTGGCGTCG,2.81
